This is part of a sample that, as a whole, favours compounds with a hit. Of some 83,000 tested, about 20% had one in any assay.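 Single-dose data. Exposure time 48 hours. Values below 10 considered active.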 Values without a mark were called inactive. Activity calls are given as the source filed them.
These compounds were tested on SK-OV-3 ovarian (assay: NCI-60 one-dose screen, 48 h (100 = growth as untreated, 0 = no growth, -100 = all killed)). Settings: 10 µM unless noted.
Protocol: Growth inhibition of the SK-OV-3 human tumor cell line is measured as a screen for anti-cancer activity. Cells are grown in 96 well plates and exposed to the test compound for 48 hours. Compounds are tested at a single concentration, which is 10^-5 M for most compounds. The reported endpoint is percent growth (GI% or GIPRCNT), where numbers from 0 - 100% represent growth inhibition, and numbers from -100% - 0 represent cell death. For example, a value of 40 represents 60% growth inhibition. A value of 0 means no net growth occurred over the course of the experiment. A value of -40 indicates 40% of cells at the beginning of the experiment died by the end of the experiment. A value of -100 means all cells are dead at the end of the experiment.
NCI-60 Human Tumor Cell Lines Screen was performed using the standard one-dose NCI protocol, which is described in more detail at https://dtp.cancer.gov/discovery_development/nci-60/default.htm.
Compounds with GIPRCNT values below 10 were considered active. Activity score was based on GIPRCNT using the following formula: […]
Score is 0 for GIPRCNT values of 100 or above, 50 for GIPRCNT values of 0, and 100 for GIPRCNT values of -100.
NC(=O)SCC(=O)Nc1ccccc1-c1ccccc1 was tested, and the growth was 131%.
Work on CCOC(=O)C(Cc1ccccc1)(C(=O)OCC)C(Br)C(=O)c1ccccc1 (stereo not given) yielded a growth of 92.2%.
In the case of Cn1cnc([N+](=O)[O-])c1S(=O)(=O)Oc1ccc(Cl)cc1, the growth is reported as 104%.
In the case of CCCCSc1cc(C)nc(N)n1, the growth is reported as 97.8%.
For CC/C=C\C=C/C(=O)N/C=C/CC1Cc2cccc(O)c2C(=O)O1 (stereo not given), the growth was 63.9%.
For CN(C)c1ccc2c(c1)/C(=N/O)c1ccccc1-2, the growth was 90.1%.
With COc1ccc(/C=C2\NC(=S)NC2=O)cc1 the growth was 83.8%.
CC(=O)c1cc(C(=O)c2ccc3c(c2)Sc2ccccc2N3)c2c(C)cc(C)cn12 showed a growth of 21%.
With OCCOc1c(Cl)cc(Cl)cc1Cl the growth was 106%.
CC(C)(C)c1cc(O)c(O)c(C(C)(C)C)c1 gave a growth of 67%.
For ClC1=C(Cl)C(Cl)=C(Cl)C1=Cc1ccc(Cl)cc1, the growth was 95.5%.
Compound Clc1ncn[nH]1 has a growth of 96.3%.
For COc1ccc(Cn2c(NCCCN(C)C)nc(=O)n(Cc3ccc(F)cc3)c2=O)cc1, the growth was 86.3%.
In the case of Cc1nn(-c2ccc(Br)cc2)c2nc3c(nc12)C(=O)C(=O)c1ccccc1-3, the growth is reported as 93.6%.
For Cc1c(C(N)=O)sc2nc(SCC(=O)Nc3ccc(Cl)cc3)n(-c3ccccc3)c(=O)c12, the growth was 105%.
COc1ccc(-c2nc3sccn3c2-c2ccnc(S(C)(=O)=O)n2)cc1 gave a growth of 105%.
Work on O=C1c2nsnc2C(=O)c2c(F)c(F)c(F)c(F)c21 yielded a growth of 32.4%.
O=C(Nc1ccc(Nc2ccncc2)cc1)c1ccc(Nc2ccnc3ccc([N+](=O)[O-])cc23)cc1[N+](=O)[O-] gave a growth of 82.8%.
In the case of COc1ccc2c(c1)C(=O)c1c-2c(=O)n(CCCCCCC(=O)NO)c2ccccc12, the growth is reported as -3.32% (active).
For O=C(NCCCO)c1cc(Cl)ccc1O, the growth was 40.6%.
In the case of O=C1c2ccccc2C(=O)c2c1cccc2-n1nnc2ccccc21, the growth is reported as 119%.
Compound Cc1cc(Cl)ccc1Nc1nc(C(F)(F)F)ccc1C(=O)NCC(=O)N/N=C/c1c(Cl)cccc1Cl has a growth of 88.5%.
For O=C(C=C=Nc1ccccc1)C(=O)N=C=Cc1ccccc1, the growth was 107%.
COC(=O)[C@]12CC[C@@H](C)[C@H](C)[C@@H]1C1=CC[C@@H]3[C@@]4(C)C=C(O)C(=O)[C@@]5(C)COC(=C54)C[C@@]3(C)[C@]1(C)CC2 was tested, and the growth was -20.8% (active).
Work on NC(N)=NN=c1c(=O)c2ccccc2c1=O yielded a growth of 98.1%.
In the case of O=C(Nc1ccc(Cl)cc1)c1cc2c(cc1O)[nH]c1ccccc12, the growth is reported as 24.4%.
For CC(=O)Oc1ccc(C23c4ccccc4C2(OC(C)=O)c2cc(OC(C)=O)ccc23)cc1 (stereo not given), the growth was 110%.
COC(=O)C[C@@H]1CC=CC(=O)/C1=C(O)/C=C/c1ccccc1 gave a growth of 32.6%.
In the case of CC(NC(=O)C(C)Oc1ccc(Cl)cc1Cl)C(=O)O (stereo not given), the growth is reported as 102%.
Compound CCCCCCCCCCCCCCCCN=C(CC(=O)O)C(=O)O has a growth of 105%.
In the case of Cc1ccc(NC(=O)CSc2nnc3n(Cc4ccccc4)c(=O)c4c(C)c(C(N)=O)sc4n23)cc1, the growth is reported as -7.67% (active).
NC(=O)NN=C(C1CC1)C1CC1 showed a growth of 104%.
For COc1cc([C@@H]2c3cc4c(cc3C(O[C@@H]3O[C@@H]5CO[C@@H](c6cccs6)OC5[C@H](O)[C@H]3O)C3COC(=O)[C@@H]32)OCO4)cc(OC)c1O (stereo not given in full), the growth was -13.6% (active).
In the case of C/C(=N\N1CC(=O)NC1=O)c1ccc([N+](=O)[O-])o1, the growth is reported as 109%.
NC(=O)c1ccccc1NC(=O)c1ccccc1Cl showed a growth of 107%.
For Nc1nc(SCC2(CCl)COC2)c2[nH]cnc2n1, the growth was 92.9%.
With COc1cc2c(-c3nc4cc(Cl)c(F)cc4s3)cc(=O)oc2c(C)c1OC the growth was -85% (active).
With COc1cccc2c1C(=O)c1c(O)c3c(c(O)c1C2=O)C[C@@](O)(/C(C)=N/NC(=O)c1cccc([N+](=O)[O-])c1)C[C@@H]3OC1CC(N)C(O)C(C)O1 (stereo not given in full) the growth was -29.7% (active).
COc1c(O)cc2oc3cc(O)c(CC=C(C)C)c(O)c3c(=O)c2c1C/C=C(\C)CCC=C(C)C was tested, and the growth was 100%.
CCN(CC)CCCCNc1c2ccccc2[n+](C)c2c1[nH]c1ccccc12 was tested, and the growth was -11.5% (active).

Reference: PubChem BioAssay (NCI)
